# KB-3-1 tox – KB-3-1 parental cell cytotoxicity | KB-3-1 viability, CellTiter-Glo ATP luminescence, 72 h | Potency, µM (top dose mostly 46.1 µM), hits mostly cytotoxic | 400,000 tested, 1.4% active; note: nearly all actives have a fitted effect of over 60% in size
#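 Cells are dispensed, compounds pinned in, plates held at 37 °C for 72 h, then CellTiter-Glo is added and luminescence read after 10 minutes. Cell line: parental KB-3-1 in phenol-red-free DMEM, 10% FBS.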
# KB-V1 cytotox – KB-V1 MDR subline cytotoxicity | KB-V1 MDR cells viability, CellTiter-Glo, 72 h | Potency, µM (highest dose often 46.1 µM), actives largely listed as cytotoxic | 400,000 tested, 3.4% active | AID 1347076; note: nearly all actives have a fitted effect of over 60% in size
#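 Following 72 h at 37 degrees C with compound, KB-V1 cell viability was read by CellTiter-Glo luminescence, medium being phenol-red-free DMEM plus 10% FBS; concentration-response parameters came from normalized, curve-fitted qHTS data.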
# HT1080 IDH1KD tx – toxicity to HT-1080 IDH1 knockdown cells (counter line); HT-1080 IDH1 knockdown viability, ATP luminescence, 48 h; Potency, µM (titrated, usually from 46.1 µM), usual class: cytotoxic; 360,000 tested, 2% active; AID 686971
#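 HT-1080-IDH1KD cells (IDH1 knocked down), 750/well in RPMI with 5% FBS, treated with compound 48 h at 37 degrees C. Viability by CellTiter-Glo luminescence, normalised to DMSO and no-cell wells; concentration-response curves classed.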
# IL1B secr inh – blocks inflammasome-driven IL-1 beta release | THP-1 LPS/ATP IL-1B secretion, AlphaLISA, 16 h; stronger effect = lower value | activity change, % at 57.5 µM | 360,000 tested, 4.7% active; in the data active = activity change below about -50%; inconclusive = mostly about -30% to -49%
#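 Secreted IL-1B measured by AlphaLISA bead assay after 16 h compound exposure of THP-1 cells; compounds (final up to 57.5 uM) added 1 h before LPS (250 ng/mL) and ATP (1.25 mM) stimulation; lower signal means less secretion.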
# HT1080NT lethal – kills 2HG-producing HT-1080-NT fibrosarcoma cells; HT-1080-NT fibrosarcoma viability, CellTiter-Glo ATP luminescence, 48 h; Potency, µM (top dose mostly 46.1 µM), actives largely listed as cytotoxic; 360,000 tested, 1.6% active;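 note: NT is the 2HG producing partner of a matched IDH1 knockdown line; nearly all actives have a fitted effect of over 55% in size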
#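 Luminescent CellTiter-Glo readout after 48 hours of compound exposure at 37 degrees C defined viability of HT-1080-NT cells. Activity was normalized to DMSO wells and cell-free media wells; concentration-response curves were fitted and assigned curve classes.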
# Numbers stand for hits; – = inactive; ? = inconclusive; · = no result given; [ ] = remark or other dose. An excerpt weighted towards active compounds, which were near 8.8% of everything screened. Unless noted, calls come from the whole dose curve; as a rule, active = well fitted curve in the direction sought with a large enough effect; inconclusive = small, poorly fitted or top-dose-only effect, or another doubt; inactive = no such curve, though single readings can be large; an effect the other way counts as inactive or inconclusive.
SMILES,KB-3-1 tox,KB-V1 cytotox,HT1080 IDH1KD tx,IL1B secr inh,HT1080NT lethal
CCCCC[C@H](C)N1C[C@H](COCc2ccccc2)Oc2cc(N3CC[C@@H](N(C)C)C3)ccc2S1(=O)=O,?,?,16µM,-64,21µM
Cc1nc2ccccn2c1C(=O)CSc1cccc(Cl)c1,–,–,–,-69.6,–
O=C(Cn1ncc(Cl)c(Cl)c1=O)Nc1ccc2c(c1)OCO2,?,?,18µM,-99,?
CN1CCN(c2ccc(NC(=O)c3ccc(-c4ccc(Br)cc4)o3)cc2)CC1,?,?,23µM,-92,15µM
CC(=O)c1c(C)[nH]c(C(=O)Nc2nc(-c3ccc(Cl)cc3)cs2)c1C,?,?,–,–,–
CC(C)C(C(=O)OCC(=O)c1cccc([N+](=O)[O-])c1)N1C(=O)[C@@H]2[C@H]3CC[C@H](C3)[C@@H]2C1=O (stereo partly specified),–,20.6µM,–,–,–
COc1ccc(C(=O)/C=C/c2ccc(O)cc2)c(O)c1CC=C(C)C,–,–,23µM,-72,?
Cc1cccc(N=C2NC(=O)CS2)c1,–,?,–,–,–
CCOc1cc(N2CCOCC2)c(OCC)cc1NC(=O)c1nn(CC)c(=O)c2ccccc12,?,3.7µM,–,–,–
CCOC(=O)c1c(NC(NC(=O)C(C)C)C(Cl)(Cl)Cl)sc2c1CCC2 (stereo unspecified),?,23µM,–,–,–
COc1ccc2cc(-c3nc(Cl)c4c5c(sc4n3)CCCC5)c(=O)oc2c1,–,?,·,·,·
CC(/C=C1\SC(=S)N(NC(=O)c2ccncc2)C1=O)=C\c1ccccc1,–,–,–,-79,–
Cc1ccc(S(=O)(=O)Nc2nc3ccccc3nc2NCc2ccco2)cc1,–,?,10µM,–,?
CN(C)c1ccc(C(=S)NC2CCCCC2)cc1,–,–,–,–,–
COc1ccccc1N1CCNC(C)C1=O (stereo unspecified),–,–,–,–,–
O=C1C(C2=NC(c3ccccn3)C3C(=O)N(c4ccc(OC(F)(F)F)cc4)C(=O)C23)=C(O)c2ccccc21 (stereo unspecified),4.6µM,–,–,–,–
CCn1c(SCC(=O)N2CCCc3ccccc32)nc2ccccc2c1=O,–,10µM,–,–,–
COc1ccc(-c2c(C)nn(Cc3ccccc3)c2N)cc1,–,21µM,–,–,–
CN(C)CCNC(=O)COc1ccc(C23CC4CC(CC(C4)C2)C3)cc1,?,–,?,-59.2,?
Cn1cc(CN2CCCC(CO)(Cc3ccccc3)C2)c2ccccc21 (stereo unspecified),–,–,?,-58.9,?
CN(Cc1nc2ccccc2c(=O)[nH]1)CC(O)COCc1ccco1 (stereo unspecified),–,–,–,–,–
CCCCCN(C(=O)CCC(=O)OCCOc1ccc(OCC)cc1)c1c(N)n(CCCC)c(=O)[nH]c1=O,?,–,–,?,–
Cc1cc(C(=O)CCl)c(C)n1CCc1ccc(Cl)cc1,?,?,8.2µM,-96,15µM
COc1ccc(CCNc2ncnc3cc(OC)c(OC)cc23)cc1OC,–,20.6µM,–,-73.1,–
Cc1cc(NC(=O)CSc2cc(C)c3ccccc3n2)no1,–,–,–,–,–
SMILES,KB-3-1 tox,KB-V1 cytotox,HT1080 IDH1KD tx,IL1B secr inh,HT1080NT lethal
Cc1nn(S(=O)(=O)c2ccc(F)cc2)c(C)c1S(=O)(=O)N1CCOCC1,–,–,–,–,–
CCN1CCN(Cc2c3ccccc3cc3ccccc23)CC1,?,?,–,-86.3,–
CC(C)COC(=O)N1CCCC(c2cc(C(=O)Nc3ccccc3Cl)no2)C1 (stereo unspecified),–,–,–,–,–
Cc1ccc2cc3c(N)[nH]nc3nc2c1,–,18.4µM,–,–,–
C[C@H](CO)N1C[C@H](C)[C@@H](CN(C)Cc2ccc(Cl)c(Cl)c2)Oc2c(NC(=O)C3CC3)cccc2C1=O,?,–,–,-83.8,–
COc1cc(NC(=O)c2cccs2)c(OC)cc1NC(=O)CCC(=O)Nc1ccc2ncccc2c1,–,–,?,–,?
COc1ccc(CCNC(=O)c2ccc3c(c2)N(Cc2ccc(F)cc2)CCS3)c(OC)c1,?,–,–,-54.8,–
CCOC(=O)c1cnc(SC)nc1Nc1cccc2ccccc12,–,11.6µM,–,–,–
CCCCc1c(-c2ccccc2OC)ncn1Cc1cccc(-c2ccccc2)c1,?,15µM,?,-98,21µM
COc1cccc2[nH]c3c(N4CCc5ccccc5C4)ncnc3c12,–,–,–,?,–
Cn1c(SCC(=O)NC(=O)Cc2ccccc2)nnc1-c1ccc(F)cc1,–,–,–,–,–
CCC(C)Oc1ccc(/C=C/c2[nH]c(=O)[nH]c(=O)c2[N+](=O)[O-])cc1OC (stereo unspecified),–,–,?,-102,–
CC1CCc2[nH]c3ccc(C(=O)NCC4CCCO4)cc3c2C1 (stereo unspecified),–,–,–,-51.3,–
CCCCNc1c(-c2ccc(OC)c(SC3CCCCC3)c2)nc2ccc(C)cn12,?,?,?,-58.8,?
Cc1cc(C)c2c(CCl)cc(=O)oc2c1,?,?,1.3µM,·,?
COc1cc(CNCCc2ccccc2)cc(Cl)c1OCc1ccccc1,?,18µM,?,-104,13µM
CCc1ccc(C2=NN(S(C)(=O)=O)C(c3cccs3)C2)cc1 (stereo unspecified),?,14.6µM,–,–,–
COc1ccccc1OCc1cc(C(=O)N(C)CCC2CCCCO2)no1 (stereo unspecified),·,·,–,–,–
Cc1cc(Cl)c(OCCOCCN2CCCCC2)c(Br)c1,–,–,–,–,–
Cc1sc2nc(C(C)C)nc(SCC(=O)N3CCOCC3)c2c1C,–,?,–,–,–
COc1ccc(C(=O)NCCc2sc(-c3ccc(Cl)cc3)nc2C)c(OC)c1,–,–,·,·,·
COc1ccc(Cl)cc1NC(=O)NCC1CCN(Cc2cc(C)ccc2C)CC1,?,23µM,?,-56,?
O=S(=O)(c1ccccc1Br)N1CCN(c2nc(-c3ccccc3)nc3ccccc23)CC1,–,–,·,·,·
COc1cc2oc(=O)cc(-c3ccc(-c4ccc(CO)cc4)cc3)c2c(OC)c1OC,–,–,–,–,–
CCCCN(CC)CCNc1ncnc2onc(-c3ccc(Cl)cc3)c12,–,–,·,·,·
SMILES,KB-3-1 tox,KB-V1 cytotox,HT1080 IDH1KD tx,IL1B secr inh,HT1080NT lethal
Cc1cc(C)c(C#N)c(Sc2ccc(N)cc2)n1,–,–,–,–,–
O=C1CCCCc2sc(Br)c([N+](=O)[O-])c2N1,–,–,?,-105,?
CC1(C)CC(=O)C=C(c2ccccc2-c2ccc3cc[nH]c3c2)C1=O,–,?,–,–,–
CCOC(=O)N/N=C/c1c(C)nn(-c2cccc(C(F)(F)F)c2)c1Cl,2.1µM,2.6µM,2.3µM,–,3.3µM
CCCNC(=S)Nc1ccc(Oc2ccccc2)cc1,?,18µM,14µM,–,16µM
O=S(=O)(Nc1ncccn1)c1ccc(NC(=S)NCc2cccnc2)cc1,–,–,–,–,–
COc1cccc(C(=O)Nc2c(C(=O)Nc3ccc(F)cc3)oc3ccccc23)c1OC,–,–,·,·,·

# Screens deposited in PubChem BioAssay by National Center for Advancing Translational Sciences (NCATS).
